# The whole screen tested about 16,000 compounds, of which about 5,100 (32%) were called active. About 25% were inconclusive and are not listed. The list shows a part of the results. A number with no mark means an inactive call. Calls follow the shape of the dose curve; as a rule, active = well fitted curve in the direction sought with a large enough effect; inconclusive = small, poorly fitted or top-dose-only effect, or effect the other way; inactive = no such curve, though single readings can be large or run the other way. Peptide text beside a SMILES is read from it.
# Molecular target: Cytochrome P450 3A4 (Homo sapiens) (UniProt P08684)
# Sequence (P08684 whole entry, looked up): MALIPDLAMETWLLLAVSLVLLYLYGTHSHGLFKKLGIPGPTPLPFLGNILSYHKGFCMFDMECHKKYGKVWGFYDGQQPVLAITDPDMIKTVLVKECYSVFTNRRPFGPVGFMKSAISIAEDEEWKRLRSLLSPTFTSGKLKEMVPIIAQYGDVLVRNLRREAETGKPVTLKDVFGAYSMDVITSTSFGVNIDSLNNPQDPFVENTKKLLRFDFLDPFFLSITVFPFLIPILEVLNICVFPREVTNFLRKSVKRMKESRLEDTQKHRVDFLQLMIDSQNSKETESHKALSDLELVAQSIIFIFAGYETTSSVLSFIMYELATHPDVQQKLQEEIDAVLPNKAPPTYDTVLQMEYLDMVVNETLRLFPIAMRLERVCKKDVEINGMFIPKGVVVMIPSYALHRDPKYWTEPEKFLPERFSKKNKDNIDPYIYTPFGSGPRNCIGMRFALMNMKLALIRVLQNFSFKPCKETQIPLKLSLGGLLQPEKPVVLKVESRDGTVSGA
# Assay: Cytochrome panel assay with activity outcomes
# Conditions: recombinant CYP, pro-luciferin dealkylation, luminescence, p450-cyp3a4; series mostly up to 57.1 µM
# % is scaled to controls: 0 for no effect and ±100 for the full control effect.
Compound,AC50,"activity, negative = inhibition"
COCCn1c(=O)c(-c2cccc(C#N)c2)nc2cnc(N3CCNCC3)nc21,20 µM (active),–
O=C(OCc1nnc(-c2ccccc2)o1)c1ccc2c(c1)OCCO2,20 µM (active),–
CN(Cc1ccco1)c1ncnc2ccc(-c3ccoc3)cc12,25.1 µM (active),–
C/C(=N\NC(N)=O)c1ccc(Cl)cc1,–,-0.483% [at 11.4 µM]
C=CCSc1nnc2c(n1)OC(c1c(C)[nH]n(-c3ccccc3)c1=O)Nc1ccccc1-2 (stereo not given),14.1 µM (active),–
Cn1c(O)c(C(C#N)=C2N=c3ccccc3=N2)c2ccccc21,3.55 µM (active),–
Clc1ccc(CSc2nnc(-c3sccc3-n3cccc3)o2)cc1,6.31 µM (active),–
Nc1nc(-c2ccc3ccccc3c2)cc(-c2cc(-c3ccc4ccccc4c3)nc(N)n2)n1,–,-3.3% [at 11.4 µM]
CCOC(=O)c1cc2c(=O)n3ccccc3nc2n(CCCOC)c1=NC(=O)C(C)(C)C,15.8 µM (active),–
COC(=O)C/C=C\[C@@H](C)[C@@H](/C=N\O[C@@H](C)c1cn([C@H](CO)Cc2ccccc2)nn1)OC,3.98 µM (active),–
COc1ccc(OCc2nnc(SCC(=O)O)n2N)cc1,inactive,–
CCN1CCC[C@H]1CNC(=O)c1c(OC)ccc(Br)c1OC,inactive,–
O=C(O)C(=O)/C=C(\O)c1ccc(Br)cc1,–,-7.81% [at 11.4 µM]
CN(C)CC/C=C1\c2ccccc2COc2ccccc21,inactive,–
C[N+]1(C)CCC[C@@H](OC(=O)C(O)(c2ccccc2)c2ccccc2)C1,inactive,–
Cc1ccc(C)c(-c2cc(C(=O)NCc3cccs3)c3ccccc3n2)c1,1.41 µM (active),–
Cc1noc(C)c1-c1nc(Nc2ccc(F)cc2)c2ccccc2n1,inactive,–
Cc1ccccc1NC(=O)CSc1nc(N2CCCCC2)nc(N2CCCCC2)n1,2 µM (active),–
Cc1cc(S(=O)(=O)NCCN(C)C)c(C)s1,inactive,–
O=C1Nc2ccccc2/C1=N/c1sc2c(c1C(=O)NCCc1ccccc1)CCCC2,7.08 µM (active),–
COc1cccc(-c2nnc3sc(-c4ccc(C)cc4)nn23)c1,7.94 µM (active),–
CC(C)Cn1c(SCC(=O)c2c(N)n(C)c(=O)n(C)c2=O)nc2ccccc21,2.51 µM (active),–
Cc1ccc(C(=O)Nc2c(C#N)c(C)c(C)n2Cc2ccccc2)cc1,10 µM (active),–
C=CCCC(=O)Nc1nc(C)c(-c2csc(Nc3ccc(Cl)cc3)n2)s1,10 µM (active),–
O=c1c(-c2nnc(SCc3ccc(Cl)c(Cl)c3)o2)cccn1Cc1ccccc1,20 µM (active),–

Compound,AC50,"activity, negative = inhibition"
O=C(Nc1ccc(N=Nc2ccccc2)cc1)c1ccc(Cl)cc1Cl,inactive,–
CCCC1C(=O)N(c2ccccc2)C1c1ccccc1 (stereo not given),–,1.96% [at 2.29 µM]
CCC(=O)OCN1C(=O)C=CC1=O,–,2.64% [at 11.4 µM]
Cc1ccc(NC(=O)c2ccc(CSc3nnc(-c4ccncc4)n3C)cc2)cc1,inactive,–
c1nc(NC2CCNCC2)c2cc(-c3ccoc3)ccc2n1,inactive,–
CCOc1ccc(NC(=S)NC(=O)/C=C/c2ccc(OC)c(OC)c2)c([N+](=O)[O-])c1,inactive,–
CCn1cc(C(=O)O)c(=O)c2cc(F)c(N3CCN[C@@H](C)C3)c(F)c21,inactive,–
COc1ccc(CNC(=O)c2csc(Cc3ccc(Cl)cc3)n2)cc1,3.55 µM (active),–
C/C(=N\OC(=O)c1ccc(F)cc1)c1nccs1,inactive,–
COc1cc2cc(CN(CCCO)S(=O)(=O)c3ccccc3Cl)c(=O)[nH]c2cc1OC,14.1 µM (active),–
Fc1ccc(C(OCCCc2cnc[nH]2)c2ccc(F)cc2)cc1,0.794 µM (active),–
NC(=O)NC(=O)Nc1ccccc1Cl,inactive,–
CC(=O)N[C@@H](CC(=O)O)C(=O)N[C@@H](CCC(=O)O)C(=O)O (Ac-Asp-Glu-OH),inactive,–
COc1ccc(OC)c(NC(=O)c2c3c(nc4ccccc24)CCC3)c1,7.08 µM (active),–
O=C(c1n[nH]c(=O)c2ccccc12)N1CCN(C2c3ccccc3-c3ccccc32)CC1,11.2 µM (active),–
CCc1ccccc1NC(=O)C(C)n1nc([N+](=O)[O-])c(Br)c1C (stereo not given),25.1 µM (active),–
N[C@H](C(=O)O)c1nn[nH]n1,inactive,–
COc1ccc(C(=O)N2CCC3(CCCN(C)C3)CC2)cc1,inactive,–
NS(=O)(=O)c1ccc(NC(=O)Nc2cccc3ccccc23)cc1,–,-6.44% [at 11.4 µM]
CCC(=O)Nc1cc(-c2nn(C)c(=O)c3ccccc23)ccc1N1CCCCC1,inactive,–
COc1ccc(NC(=O)Cn2cccc2)c(OC)c1,inactive,–
COc1ccc(NC(=O)N2CCC3(CC2)CCN(C(=O)c2cnccn2)CC3)cc1,inactive,–
O=C(CN1CCN(C2CCCCC2)CC1)NCCC1=CCCCC1,inactive,–
CSc1nc(C)c(CCOC(=O)c2cccc(C)c2)c(=O)[nH]1,inactive,–
Cc1ccc(/C=C/C2=Cc3c(sc(NC(=O)CSc4n[nH]c(N)n4)c3C#N)C(C)(C)C2)o1,14.1 µM (active),–

# Source: PubChem BioAssay AID1851 (National Center for Advancing Translational Sciences (NCATS), 2009)
